# In the supplement of paper PMC11732987, “Enantioselective OTUD7B fragment discovery through chemoproteomics screening and high-throughput optimisation” (Communications Chemistry, 2025):
# Values without a mark were called inactive.
# Columns and labels:
# Assay in all cases: log2 ratio of Biotin-Ahx-Ub-VS probe labelling (fragment/DMSO); higher = less target engagement (more negative = stronger competition), active = hit call of the paper (q ≤ 0.05, log2 ratio ≤ -1)
# Details in all cases: compound concentration: 200 uM; treatment time: 3 h
# [1] = biological target: T1, USP42 (UniProt Q9H9J4)
# T1 sequence (whole entry): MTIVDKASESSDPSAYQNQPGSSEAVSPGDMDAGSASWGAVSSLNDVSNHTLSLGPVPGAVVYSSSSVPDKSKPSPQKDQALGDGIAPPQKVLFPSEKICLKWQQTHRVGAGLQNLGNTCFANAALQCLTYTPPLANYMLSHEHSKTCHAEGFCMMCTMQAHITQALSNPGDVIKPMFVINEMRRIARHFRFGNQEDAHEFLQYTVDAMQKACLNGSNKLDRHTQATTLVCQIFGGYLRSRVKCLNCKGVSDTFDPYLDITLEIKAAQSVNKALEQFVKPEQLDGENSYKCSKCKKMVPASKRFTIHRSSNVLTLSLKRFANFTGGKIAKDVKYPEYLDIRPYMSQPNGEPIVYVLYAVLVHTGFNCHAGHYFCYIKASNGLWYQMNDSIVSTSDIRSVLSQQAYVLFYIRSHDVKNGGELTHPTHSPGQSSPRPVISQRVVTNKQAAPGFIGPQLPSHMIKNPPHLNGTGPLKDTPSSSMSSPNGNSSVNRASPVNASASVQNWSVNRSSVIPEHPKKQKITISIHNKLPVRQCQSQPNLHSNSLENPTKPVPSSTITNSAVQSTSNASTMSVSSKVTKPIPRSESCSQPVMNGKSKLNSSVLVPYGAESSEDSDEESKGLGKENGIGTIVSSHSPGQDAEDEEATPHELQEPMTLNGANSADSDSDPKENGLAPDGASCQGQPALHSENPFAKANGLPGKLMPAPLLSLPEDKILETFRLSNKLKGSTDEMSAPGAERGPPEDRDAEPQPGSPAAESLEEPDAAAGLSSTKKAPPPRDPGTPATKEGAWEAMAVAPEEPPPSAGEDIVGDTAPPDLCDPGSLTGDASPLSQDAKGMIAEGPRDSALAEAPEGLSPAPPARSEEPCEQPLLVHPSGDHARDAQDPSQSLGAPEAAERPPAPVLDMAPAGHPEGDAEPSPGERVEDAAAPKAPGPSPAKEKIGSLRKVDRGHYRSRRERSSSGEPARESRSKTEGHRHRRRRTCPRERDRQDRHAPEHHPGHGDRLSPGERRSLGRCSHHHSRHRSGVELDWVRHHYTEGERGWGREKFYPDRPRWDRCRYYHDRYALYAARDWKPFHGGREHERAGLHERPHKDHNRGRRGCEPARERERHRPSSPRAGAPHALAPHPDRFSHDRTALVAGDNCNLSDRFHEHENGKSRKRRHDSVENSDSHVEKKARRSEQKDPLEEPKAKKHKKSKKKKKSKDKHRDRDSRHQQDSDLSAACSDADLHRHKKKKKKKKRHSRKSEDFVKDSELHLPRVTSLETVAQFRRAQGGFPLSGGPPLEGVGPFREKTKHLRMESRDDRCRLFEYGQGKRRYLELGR
# Procedure, shortened: (§1)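 HEK293T lysate in Tris/CHAPS/IGEPAL buffer with protease inhibitors (495 µg per sample) was given fragment at 200 µM or vehicle for 3 h, in triplicate. It then received Biotin-Ahx-Ub-VS at 0.5 µM final for 1 h. Labelled DUBs were NeutrAvidin-enriched, digested with LysC and trypsin, and run by diaPASEF LC-MS/MS. Values are average log2 fragment/vehicle ratios by unpaired t-test on global-median-normalised Spectronaut quantities of proteins with ≥2 unique peptides.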
# [2] = biological target: USP46 (UniProt P62068)
# Procedure, shortened: as §1
# [3] = biological target: T2, USP47 (UniProt Q96K76)
# T2 sequence (whole entry): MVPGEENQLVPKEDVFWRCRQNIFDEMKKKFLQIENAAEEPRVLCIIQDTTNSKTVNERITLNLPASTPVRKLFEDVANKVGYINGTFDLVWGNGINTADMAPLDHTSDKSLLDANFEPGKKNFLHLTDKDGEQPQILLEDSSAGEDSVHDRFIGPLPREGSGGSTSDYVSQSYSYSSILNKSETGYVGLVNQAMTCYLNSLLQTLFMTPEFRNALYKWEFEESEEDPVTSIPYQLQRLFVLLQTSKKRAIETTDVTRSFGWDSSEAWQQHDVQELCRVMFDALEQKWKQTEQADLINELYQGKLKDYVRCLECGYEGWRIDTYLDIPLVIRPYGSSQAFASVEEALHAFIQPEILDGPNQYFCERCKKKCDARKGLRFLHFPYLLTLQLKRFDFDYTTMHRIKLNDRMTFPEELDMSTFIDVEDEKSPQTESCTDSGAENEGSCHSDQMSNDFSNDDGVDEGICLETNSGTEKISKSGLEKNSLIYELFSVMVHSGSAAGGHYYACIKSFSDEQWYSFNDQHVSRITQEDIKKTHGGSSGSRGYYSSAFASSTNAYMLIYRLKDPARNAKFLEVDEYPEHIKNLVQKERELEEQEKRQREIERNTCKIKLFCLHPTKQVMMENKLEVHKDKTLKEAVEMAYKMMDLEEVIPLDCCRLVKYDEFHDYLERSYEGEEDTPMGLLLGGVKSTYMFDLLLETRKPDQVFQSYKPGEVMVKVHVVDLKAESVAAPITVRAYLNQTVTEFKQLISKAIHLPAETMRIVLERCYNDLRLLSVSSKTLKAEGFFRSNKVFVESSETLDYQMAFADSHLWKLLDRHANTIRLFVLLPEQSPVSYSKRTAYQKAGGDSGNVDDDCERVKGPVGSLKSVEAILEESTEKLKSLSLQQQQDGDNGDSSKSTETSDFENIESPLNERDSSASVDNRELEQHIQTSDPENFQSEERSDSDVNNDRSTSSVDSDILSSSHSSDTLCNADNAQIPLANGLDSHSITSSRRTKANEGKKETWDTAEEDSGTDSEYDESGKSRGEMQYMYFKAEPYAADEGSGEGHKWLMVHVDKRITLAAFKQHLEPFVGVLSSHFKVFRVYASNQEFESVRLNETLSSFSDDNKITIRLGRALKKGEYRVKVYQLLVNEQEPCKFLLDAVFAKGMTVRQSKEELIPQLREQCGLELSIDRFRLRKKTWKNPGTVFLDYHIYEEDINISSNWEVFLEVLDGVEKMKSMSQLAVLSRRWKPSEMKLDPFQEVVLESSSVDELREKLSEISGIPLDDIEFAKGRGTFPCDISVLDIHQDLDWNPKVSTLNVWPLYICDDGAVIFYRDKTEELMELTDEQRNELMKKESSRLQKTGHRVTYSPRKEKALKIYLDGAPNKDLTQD
# Procedure, shortened: as §1
# [4] = biological target: T3, USP48 (UniProt Q86UV5)
# T3 sequence (whole entry): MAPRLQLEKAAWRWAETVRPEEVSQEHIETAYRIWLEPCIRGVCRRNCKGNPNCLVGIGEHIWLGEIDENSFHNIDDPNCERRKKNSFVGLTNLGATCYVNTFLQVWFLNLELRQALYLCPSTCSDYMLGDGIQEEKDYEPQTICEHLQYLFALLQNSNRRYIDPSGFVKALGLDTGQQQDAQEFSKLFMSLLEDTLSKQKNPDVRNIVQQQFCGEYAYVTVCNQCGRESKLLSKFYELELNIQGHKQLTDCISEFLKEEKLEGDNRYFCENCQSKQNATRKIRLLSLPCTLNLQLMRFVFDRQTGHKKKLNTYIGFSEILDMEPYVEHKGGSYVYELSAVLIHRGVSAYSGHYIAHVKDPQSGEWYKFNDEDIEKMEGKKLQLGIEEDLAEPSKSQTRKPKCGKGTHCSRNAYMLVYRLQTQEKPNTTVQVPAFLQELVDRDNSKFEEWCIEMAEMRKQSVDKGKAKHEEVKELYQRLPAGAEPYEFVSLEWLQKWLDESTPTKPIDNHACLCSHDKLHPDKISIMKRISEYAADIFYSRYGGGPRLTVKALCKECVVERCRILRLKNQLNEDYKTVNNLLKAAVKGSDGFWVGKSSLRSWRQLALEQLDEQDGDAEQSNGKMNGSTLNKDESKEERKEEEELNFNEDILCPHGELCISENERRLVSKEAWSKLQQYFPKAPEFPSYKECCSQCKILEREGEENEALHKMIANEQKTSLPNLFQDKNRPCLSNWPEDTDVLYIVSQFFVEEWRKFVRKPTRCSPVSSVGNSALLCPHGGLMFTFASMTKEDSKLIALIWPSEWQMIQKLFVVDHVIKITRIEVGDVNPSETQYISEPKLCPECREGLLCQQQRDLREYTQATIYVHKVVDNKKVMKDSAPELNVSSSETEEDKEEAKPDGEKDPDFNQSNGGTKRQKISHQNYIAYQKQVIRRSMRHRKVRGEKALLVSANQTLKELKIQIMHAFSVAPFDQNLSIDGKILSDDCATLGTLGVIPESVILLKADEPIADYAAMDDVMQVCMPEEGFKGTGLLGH
# Procedure, shortened: as §1
# [5] = biological target: T4, USP5 (UniProt P45974)
# T4 sequence (whole entry): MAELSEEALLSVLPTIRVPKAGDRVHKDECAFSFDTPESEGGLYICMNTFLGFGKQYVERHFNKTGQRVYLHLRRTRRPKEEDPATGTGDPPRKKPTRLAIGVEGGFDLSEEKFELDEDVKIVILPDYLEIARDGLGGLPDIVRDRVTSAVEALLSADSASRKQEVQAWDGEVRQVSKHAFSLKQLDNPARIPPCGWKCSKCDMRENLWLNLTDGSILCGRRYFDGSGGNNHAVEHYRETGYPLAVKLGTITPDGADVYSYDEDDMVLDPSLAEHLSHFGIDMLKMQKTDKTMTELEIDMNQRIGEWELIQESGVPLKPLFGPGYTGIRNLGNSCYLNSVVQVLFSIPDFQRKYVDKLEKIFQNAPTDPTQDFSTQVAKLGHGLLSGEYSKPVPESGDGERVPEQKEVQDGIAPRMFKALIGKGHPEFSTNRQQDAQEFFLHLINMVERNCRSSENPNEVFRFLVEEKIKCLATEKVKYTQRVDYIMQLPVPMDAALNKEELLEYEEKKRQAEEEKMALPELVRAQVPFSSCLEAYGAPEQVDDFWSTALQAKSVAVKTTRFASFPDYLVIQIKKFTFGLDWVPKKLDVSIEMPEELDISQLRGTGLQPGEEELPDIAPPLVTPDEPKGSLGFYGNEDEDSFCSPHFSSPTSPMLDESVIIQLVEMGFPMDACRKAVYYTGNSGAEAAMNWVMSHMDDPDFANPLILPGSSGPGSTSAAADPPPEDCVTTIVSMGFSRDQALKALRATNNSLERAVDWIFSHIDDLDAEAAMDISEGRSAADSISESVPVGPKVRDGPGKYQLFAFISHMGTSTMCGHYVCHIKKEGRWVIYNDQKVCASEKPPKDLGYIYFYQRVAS
# Procedure, shortened: as §1
# [6] = biological target: USP54 (UniProt Q70EL1)
# Procedure, shortened: as §1
# [7] = biological target: USP7 (UniProt Q93009)
# Procedure, shortened: as §1
# [8] = biological target: T5, USP8 (UniProt P40818)
# T5 sequence (whole entry): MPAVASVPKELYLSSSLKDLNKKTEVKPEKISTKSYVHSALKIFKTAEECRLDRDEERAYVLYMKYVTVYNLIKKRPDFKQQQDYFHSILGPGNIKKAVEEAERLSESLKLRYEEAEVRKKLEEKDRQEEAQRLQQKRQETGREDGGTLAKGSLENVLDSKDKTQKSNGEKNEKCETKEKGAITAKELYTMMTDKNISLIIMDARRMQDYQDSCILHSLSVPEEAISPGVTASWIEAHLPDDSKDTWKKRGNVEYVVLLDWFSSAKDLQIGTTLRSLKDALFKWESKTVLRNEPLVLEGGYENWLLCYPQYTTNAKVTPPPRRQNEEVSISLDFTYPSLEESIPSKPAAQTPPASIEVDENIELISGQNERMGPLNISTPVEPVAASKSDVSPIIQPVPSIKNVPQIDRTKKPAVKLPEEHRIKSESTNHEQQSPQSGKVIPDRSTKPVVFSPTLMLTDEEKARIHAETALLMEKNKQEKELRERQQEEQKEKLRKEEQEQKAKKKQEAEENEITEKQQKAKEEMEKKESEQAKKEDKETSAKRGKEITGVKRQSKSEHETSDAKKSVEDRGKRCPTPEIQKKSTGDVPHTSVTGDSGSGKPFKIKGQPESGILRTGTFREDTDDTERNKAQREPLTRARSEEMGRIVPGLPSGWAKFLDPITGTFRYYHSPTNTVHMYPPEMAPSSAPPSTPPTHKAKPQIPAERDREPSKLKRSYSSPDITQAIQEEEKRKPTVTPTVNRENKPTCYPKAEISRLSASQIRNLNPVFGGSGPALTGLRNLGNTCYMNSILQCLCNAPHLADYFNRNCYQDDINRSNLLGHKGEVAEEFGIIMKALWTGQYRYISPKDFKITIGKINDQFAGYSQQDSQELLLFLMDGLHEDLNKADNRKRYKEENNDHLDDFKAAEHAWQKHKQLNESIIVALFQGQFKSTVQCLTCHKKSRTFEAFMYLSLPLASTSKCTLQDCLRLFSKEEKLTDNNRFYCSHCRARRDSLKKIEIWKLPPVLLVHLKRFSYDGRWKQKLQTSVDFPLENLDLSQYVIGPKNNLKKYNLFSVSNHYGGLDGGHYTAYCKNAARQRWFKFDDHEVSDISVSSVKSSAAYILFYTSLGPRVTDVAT
# Procedure, shortened: as §1
# USP46, sequence (P62068 whole entry): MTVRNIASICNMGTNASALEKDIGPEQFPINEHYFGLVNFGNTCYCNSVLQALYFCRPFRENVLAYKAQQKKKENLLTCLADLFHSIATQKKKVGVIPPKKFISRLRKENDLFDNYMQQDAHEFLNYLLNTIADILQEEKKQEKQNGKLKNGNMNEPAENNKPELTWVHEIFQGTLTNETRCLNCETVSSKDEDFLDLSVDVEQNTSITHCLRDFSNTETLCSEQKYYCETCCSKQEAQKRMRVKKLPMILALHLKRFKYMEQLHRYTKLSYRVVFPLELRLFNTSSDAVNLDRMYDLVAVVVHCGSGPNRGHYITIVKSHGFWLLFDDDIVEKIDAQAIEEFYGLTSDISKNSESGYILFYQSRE
# USP7, sequence (Q93009 whole entry, looked up): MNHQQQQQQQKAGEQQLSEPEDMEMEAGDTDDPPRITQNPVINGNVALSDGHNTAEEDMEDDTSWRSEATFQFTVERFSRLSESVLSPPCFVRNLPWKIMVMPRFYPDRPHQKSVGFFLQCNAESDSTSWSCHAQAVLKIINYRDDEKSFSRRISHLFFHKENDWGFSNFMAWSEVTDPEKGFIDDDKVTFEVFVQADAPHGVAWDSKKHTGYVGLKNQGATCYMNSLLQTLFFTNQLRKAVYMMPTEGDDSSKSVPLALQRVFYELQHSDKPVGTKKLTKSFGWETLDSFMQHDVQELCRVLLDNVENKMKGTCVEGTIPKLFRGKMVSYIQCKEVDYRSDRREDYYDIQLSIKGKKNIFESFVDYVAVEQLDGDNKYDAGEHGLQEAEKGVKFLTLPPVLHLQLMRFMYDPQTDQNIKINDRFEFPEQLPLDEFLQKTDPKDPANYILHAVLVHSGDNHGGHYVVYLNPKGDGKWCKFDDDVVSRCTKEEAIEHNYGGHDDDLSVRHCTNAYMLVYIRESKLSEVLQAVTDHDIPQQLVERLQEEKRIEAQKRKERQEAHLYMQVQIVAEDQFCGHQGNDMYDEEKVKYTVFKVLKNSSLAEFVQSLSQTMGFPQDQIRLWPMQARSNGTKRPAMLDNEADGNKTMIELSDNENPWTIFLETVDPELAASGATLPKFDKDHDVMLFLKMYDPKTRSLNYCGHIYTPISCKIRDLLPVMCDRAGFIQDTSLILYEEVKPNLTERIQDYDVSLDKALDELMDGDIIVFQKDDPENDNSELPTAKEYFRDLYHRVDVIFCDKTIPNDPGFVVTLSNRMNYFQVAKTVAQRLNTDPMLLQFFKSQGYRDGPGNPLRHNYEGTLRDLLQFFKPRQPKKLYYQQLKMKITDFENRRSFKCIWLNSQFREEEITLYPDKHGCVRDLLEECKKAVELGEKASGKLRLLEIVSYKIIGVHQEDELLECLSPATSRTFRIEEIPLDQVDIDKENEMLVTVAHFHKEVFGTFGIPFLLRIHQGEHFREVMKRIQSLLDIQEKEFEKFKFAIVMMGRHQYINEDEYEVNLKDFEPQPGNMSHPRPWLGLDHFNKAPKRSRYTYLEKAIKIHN
# USP54, sequence (Q70EL1 whole entry): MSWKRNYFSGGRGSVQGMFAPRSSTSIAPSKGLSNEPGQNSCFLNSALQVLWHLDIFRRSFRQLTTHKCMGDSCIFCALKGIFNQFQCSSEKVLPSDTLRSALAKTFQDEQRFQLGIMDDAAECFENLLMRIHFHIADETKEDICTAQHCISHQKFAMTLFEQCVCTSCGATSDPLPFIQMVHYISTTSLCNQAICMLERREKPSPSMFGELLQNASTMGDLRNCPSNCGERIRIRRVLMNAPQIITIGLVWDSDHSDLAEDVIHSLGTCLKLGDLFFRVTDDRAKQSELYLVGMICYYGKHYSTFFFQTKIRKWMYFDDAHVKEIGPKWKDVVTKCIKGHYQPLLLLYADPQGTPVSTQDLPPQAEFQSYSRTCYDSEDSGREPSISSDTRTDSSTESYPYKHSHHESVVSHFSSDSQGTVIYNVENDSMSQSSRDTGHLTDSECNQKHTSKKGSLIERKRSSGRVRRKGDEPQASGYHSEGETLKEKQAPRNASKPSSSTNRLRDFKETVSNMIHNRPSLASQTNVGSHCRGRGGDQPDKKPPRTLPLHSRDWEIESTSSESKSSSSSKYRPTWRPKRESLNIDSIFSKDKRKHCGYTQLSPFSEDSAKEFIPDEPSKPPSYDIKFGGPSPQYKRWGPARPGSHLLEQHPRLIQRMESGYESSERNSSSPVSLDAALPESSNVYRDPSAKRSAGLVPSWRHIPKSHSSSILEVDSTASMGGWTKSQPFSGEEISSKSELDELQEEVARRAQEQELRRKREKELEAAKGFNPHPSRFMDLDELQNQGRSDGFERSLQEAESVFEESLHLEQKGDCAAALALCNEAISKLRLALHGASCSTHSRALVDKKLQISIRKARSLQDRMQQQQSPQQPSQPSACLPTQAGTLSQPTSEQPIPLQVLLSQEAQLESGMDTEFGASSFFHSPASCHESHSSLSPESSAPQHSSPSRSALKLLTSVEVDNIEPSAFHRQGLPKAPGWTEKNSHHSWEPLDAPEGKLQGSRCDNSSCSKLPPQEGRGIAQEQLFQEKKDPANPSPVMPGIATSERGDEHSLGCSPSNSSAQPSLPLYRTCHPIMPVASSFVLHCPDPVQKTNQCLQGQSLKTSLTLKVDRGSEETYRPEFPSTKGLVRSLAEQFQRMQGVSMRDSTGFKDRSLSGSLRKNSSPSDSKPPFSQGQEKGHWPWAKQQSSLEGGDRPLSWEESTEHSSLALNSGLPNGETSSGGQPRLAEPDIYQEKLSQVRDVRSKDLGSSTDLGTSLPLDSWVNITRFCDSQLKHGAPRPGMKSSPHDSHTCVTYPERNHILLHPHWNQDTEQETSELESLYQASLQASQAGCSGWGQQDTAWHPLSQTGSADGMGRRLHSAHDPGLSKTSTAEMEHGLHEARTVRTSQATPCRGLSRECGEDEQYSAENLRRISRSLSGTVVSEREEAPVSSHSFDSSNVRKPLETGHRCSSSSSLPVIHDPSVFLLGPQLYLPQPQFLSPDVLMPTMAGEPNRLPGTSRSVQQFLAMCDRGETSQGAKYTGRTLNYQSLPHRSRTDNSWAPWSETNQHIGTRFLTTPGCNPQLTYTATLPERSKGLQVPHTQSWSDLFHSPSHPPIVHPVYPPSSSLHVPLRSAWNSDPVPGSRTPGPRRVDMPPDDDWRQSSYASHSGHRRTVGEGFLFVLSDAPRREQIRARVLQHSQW
smiles,measurement,setting,value
O=C(CCl)Nc1cc2c(cc1Cl)OCCO2,log2 ratio of Biotin-Ahx-Ub-VS probe labelling,[1],0.233
same,log2 ratio of Biotin-Ahx-Ub-VS probe labelling,[2],0.0711
same,log2 ratio of Biotin-Ahx-Ub-VS probe labelling,[3],-0.426
same,log2 ratio of Biotin-Ahx-Ub-VS probe labelling,[4],-1.05 (active)
same,log2 ratio of Biotin-Ahx-Ub-VS probe labelling,[5],0.0658
same,log2 ratio of Biotin-Ahx-Ub-VS probe labelling,[6],0.291
same,log2 ratio of Biotin-Ahx-Ub-VS probe labelling,[7],-0.216
same,log2 ratio of Biotin-Ahx-Ub-VS probe labelling,[8],-0.226
